PABP FP inh: blocks human PABP binding to poly(A) RNA. P11940. fluorescence polarization. inhibition, % at 35 µM. 290,000 tested, 1% active;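 note: calls also rest on retests at 20 µM and on dose response follow-up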
PERK inhibitor: human PERK inhibition, primary cell-based screen. Q9NZJ5. CHO PERK-DD fusion, SEAP luminescence translation reporter. inhibition, % at 5.6 µM. 220,000 tested, 0.17% active;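 active = inhibition above the mean inhibition of all tested compounds plus 3 SD, set separately per screening campaign, cut at about 2.9% in these data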;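 note: PERK kinase domain activated by AP20187 dimerizer at 100 nM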
PABP1 MLLE inh: inhibitors of microRNA-mediated deadenylation, human PABP1 MLLE binding. P11940. GST-MLLE / FITC-PAM2 fluorescence polarization. inhibition, % at 20 µM. 360,000 tested, 0.36% active. AID 588489; in the data active = inhibition above about 35%, passing the limit was not always enough
eIF4H inh: inhibitors of RNA binding by human eIF4H; Q15056; eIF4H fluorescence polarization binding assay; inhibition, % at 35 µM; 290,000 tested, 0.94% active; AID 2012;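 note: calls also rest on retests at 20 µM and on dose response follow-up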
eIF4E 4G PPI: eIF4E/eIF4G interaction inhibition in translation initiation | TR-FRET eIF4E-eIF4GI(517-606) binding, 2 h | inhibition, % at 21.7 µM | 220,000 tested, 0.37% active | AID 782;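 active = inhibition above about 30%, limit read from the data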
Large screens that a line does not name were inactive. Hits are enriched below; roughly 1.6% of the tested compounds scored in any of these assays. Unless noted, the rule behind the calls is not given here.

Oc1ccc(Br)cc1C=Nc1ccc2c3c(cccc13)CC2	PABP FP inh 3.5, eIF4H inh 100.1
COc1ccc(CC(=O)Nc2nnc(C(C)C)s2)cc1	eIF4E 4G PPI 47
Cc1cc(=O)oc2cc(OCC(O)CN3CCN(c4ccccc4)CC3)ccc12 (stereo not drawn)	none
Cc1cc(C)c([N+](=O)[O-])cc1-c1ccc(/C=N/c2c(-c3ccco3)nc3ccccn23)o1	PABP FP inh inconclusive, eIF4H inh inconclusive
Cc1nc2ccccc2c(=O)n1CCCO	none
CCN(CC)CCN1C(=O)C(=O)/C(=C(/O)c2ccc(C)cc2)C1c1cccnc1 (stereo not drawn)	eIF4E 4G PPI 97.3
COc1ccc(C(=O)NC(=S)NCc2cccnc2)cc1[N+](=O)[O-]	PABP1 MLLE inh 38
CCCCC(O)(CCCC)C(=O)N/N=C(\C)c1ccc(Cl)cc1	PABP FP inh 52.2, eIF4H inh 84.4
COc1cccc2c1C(=O)c1c(O)c3c(c(O)c1C2=O)C[C@@](O)(C(=O)CO)C[C@@H]3OC1CC(N)C(O)C(C)O1 (stereo partly drawn)	none (no result: PABP FP inh, PERK inhibitor, eIF4H inh, eIF4E 4G PPI)
Nc1c(C(=O)Nc2ccc(F)cc2)sc2nc(-c3ccco3)ccc12	PABP FP inh 91, eIF4H inh 99
O=S(=O)(NC1CC1)c1ccc(S(=O)(=O)N2CCC3(CC2)OCCO3)cc1	none
O=Cc1ccc(-c2cc(Cl)ccc2Cl)[nH]1	PERK inhibitor 3.3
O=C(Cn1c(NCCCO)nc2ccccc21)c1ccc(Br)cc1	none
O=C1CSc2ccc(S(=O)(=O)NCc3ccc(Cl)cc3)cc2N1	none (no result: PERK inhibitor, eIF4E 4G PPI)
N#CC1=C(N)C2=CCCC[C@H]2[C@H](c2ccc(Br)cc2)C1(C#N)C#N	none
O=[N+]([O-])c1ccc(NN=C2CCCCC2)c([N+](=O)[O-])c1	none (no result: PABP FP inh, PERK inhibitor, eIF4H inh, eIF4E 4G PPI)
O=C(CC(SCCO)c1ccc2c(c1)OCO2)c1cccs1 (stereo not drawn)	PABP1 MLLE inh 43.4
Cc1ccc(S(=O)(=O)N2CCN(C(=O)CSc3nnc(-c4ccco4)o3)CC2)cc1	none
Oc1ccc(CN2CCCc3ccccc32)c2cccnc12	PABP1 MLLE inh 42
COc1ccc([N+](=O)[O-])cc1N(CC(O)CN1CCCCC1)S(=O)(=O)c1ccc(C)cc1 (stereo not drawn)	PABP FP inh 99, eIF4H inh 112
O=C(/C=C/c1cccs1)NCc1ccc2c(c1)OCO2	none (no result: PERK inhibitor, eIF4E 4G PPI)
Cc1ccc(Cn2c(C(C)Nc3nc(-c4ccc(C)cc4)cs3)nc3cc(Cl)c(Cl)cc32)cc1 (stereo not drawn)	eIF4H inh 85 (no result: PERK inhibitor, eIF4E 4G PPI)
NS(=O)(=O)c1ccc2c(c1)oc(=O)c1cc(S(N)(=O)=O)ccc12	none
CCOC(=O)c1c(NC(=S)NC)sc2c1CC(C)(C)SC2	eIF4H inh 52.4
CC(=O)Nc1ccc(NC(=O)CSc2nc(=O)n(Cc3cccnc3)c3c2CCC3)cc1	none (no result: PABP FP inh, PERK inhibitor, eIF4H inh, eIF4E 4G PPI)
Cc1onc(-c2ccccc2)c1C(=O)N/N=C/c1ccc([N+](=O)[O-])s1	PABP FP inh active, eIF4H inh 58
CC(C)c1ccccc1-n1c(SCC(=O)N2CCc3ccccc3C2)nc2ccccc2c1=O	PABP FP inh 120
O=C(CN(c1ccccc1)S(=O)(=O)c1ccccc1)NCCSCc1ccco1	eIF4H inh 81
Cc1cccc(NC(=O)C2C(c3ccccc3)C2(Cl)Cl)c1 (stereo not drawn)	none
C=C(C)C(=O)Nc1cccc(C2=NOC3(C2)C[C@H](C(N)=O)N(C(=O)c2ccccc2C(=O)c2ccccc2)C3)c1 (stereo partly drawn)	PABP FP inh 58, eIF4H inh 98 (no result: PERK inhibitor)
Cc1cc(/C=C\c2nc(O)c([N+](=O)[O-])c(=O)[nH]2)c(C)n1-c1ccccc1	eIF4H inh 62
COc1ccc(N/C=C/C(=O)c2ccc(C)cc2)c([N+](=O)[O-])c1	none (no result: PABP FP inh, eIF4H inh, eIF4E 4G PPI)
CC1=NN2C(=N)/C(=C\c3cc(C)n(Cc4ccccc4)c3C)C(=O)N=C2S1	none
COc1ccc(N2CCN(c3oc(-c4ccco4)nc3C#N)CC2)cc1	eIF4H inh 100
COC(=O)c1cc(O)cc(OC)c1C(=O)c1c(O)cc(C)cc1O	none (no result: PERK inhibitor)
CCCCN1C2=C(C(=O)CCC2)C(c2ccc(Cl)c(Cl)c2)C2=C1c1ccccc1C2=O (stereo not drawn)	PABP FP inh 92, eIF4H inh 90
O=C(NC1=NCCS1)c1ccc2c(c1)C(=O)N(Cc1ccco1)C2=O	none

From PubChem
